Values without a mark were called inactive. No rule for the calls is given here.

The results in this text go back to PubChem BioAssay (NCATS).
Potency is read from the fitted curve at half-maximal effect.

This assay has as its system HIV-1 nucleocapsid protein NCp7 (binding to TG oligonucleotide). The experiment in a line: HIV Nucleocapsid (AID 346).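 Also: potency is for inhibitors that block NC binding and lower polarization.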 To be noted: HIV-1 NC / fluorescein-TGTGTGTG probe, fluorescence polarization. Put shortly:
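Fluorescence polarization readout: labelled TG4xF oligo (10 nM) with 100 nM nucleocapsid protein, high-salt (250mM NaCl) Hepes pH 7.5 buffer containing zinc and fresh reducing agents. Compounds added by pin tool; incubation 1 hr, room temperature.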
For orientation: Polarisation of emitted light reports the rotation of a fluorescent probe.
As for `CC(=O)N1CCC2(CC1)CN(c1ccccn1)C2`, the Potency was above 20 µM.

For `COc1ccccc1CNc1cc(-c2ccccc2C)ncn1`, the Potency was above 20 µM.

Consider `COCCNc1ncnc2ccc(-c3ccc(C(=O)N(C)C)cc3)cc12`, for which the Potency was above 20 µM.

As for `COc1ccccc1CNc1ncnc2ccc(-c3ccccc3CN(C)C)cc12`, the Potency was above 20 µM.

For `c1cncc(-c2cc(NCc3cccs3)ncn2)c1`, the Potency was above 20 µM.

As to `CN(C)C(=O)c1ccc(-c2ccc3ncnc(N4CCOCC4)c3c2)cc1`, the Potency is above 20 µM.

As for `O=S(=O)(c1ccccc1)N1CCC2(CCCN(C(c3ccccc3)c3ccccc3)C2)CC1`, the Potency was above 20 µM.

On to `COc1ccccc1CN1CCCC2(CCN(C(=O)c3cccc(F)c3)CC2)C1`, for which the Potency was above 20 µM.

`N#CCCn1c(=O)c(-c2ccc(F)cc2)nc2cnc(N3CCNCC3)nc21`: the Potency was above 20 µM.

As to `O=C(Oc1ccccc1)N1CCC2(CCCN(c3ncccn3)C2)CC1`, the Potency is above 20 µM.

For `CC(C)NC(=O)N1CCC2(CC1)CCN(C(=O)c1ccco1)CC2`, the Potency is above 20 µM.

`c1cncc(CNc2nc(-c3ccc4c(c3)OCO4)nc3ccccc23)c1`: the Potency is above 20 µM.

Turning to `N#Cc1ccc(CN2CC3(CCN(C(=O)c4cccc(F)c4)CC3)C2)cc1`, the Potency was above 20 µM.

`CC(=O)N1CCC2(CCCN(Cc3ccccc3)C2)CC1`: the Potency is above 20 µM.

On to `COc1ccccc1CN1CCCC2(CCN(C(=O)c3cc(C(F)(F)F)cc(C(F)(F)F)c3)CC2)C1`, for which the Potency was above 20 µM.

In the case of `COCCn1c(=O)cnc2cnc(OCc3ccccc3)nc21`, the Potency is above 20 µM.

`COc1ccc(-n2c(=O)c(CCc3ccccc3)nc3cnc(N4CCOCC4)nc32)cc1`: the Potency is above 20 µM.

`CN(C)c1ncc2nc(-c3ccc(Cl)cc3)c(=O)n(Cc3ccc(F)cc3)c2n1`: the Potency was above 4 µM.

Take `COc1cccc(Cn2c(=O)c(CCc3ccccc3)nc3cncnc32)c1`: the Potency is above 20 µM.

In the case of `O=C(c1cc(C(F)(F)F)cc(C(F)(F)F)c1)N1CCC2(CC1)CN(Cc1ccncc1)C2`, the Potency is above 20 µM.

`COc1ccc(NC(=O)N2CCCC3(CCN(C(=O)c4cc(C(F)(F)F)cc(C(F)(F)F)c4)CC3)C2)cc1`: the Potency is above 20 µM.

Turning to `O=c1c(-c2ccccc2)nc2cnc(Oc3cccc(Cl)c3)nc2n1C1CC1`, the Potency is above 20 µM.

For the compound `CCNc1ncc2nc(-c3ccccc3)c(=O)n(Cc3cccc(OC)c3)c2n1`, the Potency was above 20 µM.

For the compound `COc1ccc(CNc2nc(-c3cccc(C#N)c3)nc3ccccc23)c(OC)c1`, the Potency was above 20 µM.

On to `CS(=O)(=O)Nc1cccc(-c2nc(NCCN3CCOCC3)c3ccccc3n2)c1`, for which the Potency is above 20 µM.

`CS(=O)(=O)N1CCC[C@@]2(CCN(C(=O)Nc3cccc(C#N)c3)C2)C1`: the Potency was above 20 µM.

Consider `CCNc1ncc2nc(-c3ccc(F)cc3)c(=O)n(-c3ccccc3)c2n1`, for which the Potency is above 20 µM.

Regarding `O=c1c(-c2cc(F)cc(F)c2)nc2cnc(N3CCOCC3)nc2n1C[C@H]1CCCO1`, the Potency was above 20 µM.

On to `COc1cccc(Cn2c(=O)cnc3cncnc32)c1`, for which the Potency was above 20 µM.

As for `CN(C)c1ncc2nc(-c3ccc(F)cc3)c(=O)n(C[C@H]3CCCO3)c2n1`, the Potency is above 20 µM.

With `COc1ncc2nc(C)c(=O)n(-c3ccccc3)c2n1`, the Potency was above 20 µM.

As to `CN1CCN(c2ccnc(-c3cccc(NS(C)(=O)=O)c3)n2)CC1`, the Potency is above 20 µM.

In the case of `COc1ccc(-n2c(=O)c(C)nc3cnc(Nc4ccccc4)nc32)cc1`, the Potency is above 20 µM.

Consider `Cc1noc(C)c1-c1ccc2ncnc(N(C)C)c2c1`, for which the Potency was above 20 µM.

On to `CC(C)CN1CCC2(CC1)CCN(S(=O)(=O)c1ccccc1)CC2`, for which the Potency was above 20 µM.

For the compound `COc1cccc(Nc2ncc3nc(-c4ccccc4)c(=O)n(C4CC4)c3n2)c1`, the Potency is above 20 µM.

As to `CC(=O)N1CCC2(CCCN(c3ccccc3)C2)CC1`, the Potency was above 20 µM.

Regarding `CS(=O)(=O)Nc1cccc(-c2nc(Nc3ccc(F)cc3)c3ccccc3n2)c1`, the Potency is above 20 µM.

As to `CN(C)c1ncc2nc(-c3cc(F)cc(F)c3)c(=O)n(CCC#N)c2n1`, the Potency was above 20 µM.

Turning to `COc1ccc(NC(=O)N2CC3(CCN(C(=O)c4cc(C(F)(F)F)cc(C(F)(F)F)c4)CC3)C2)cc1`, the Potency is above 20 µM.
